Experimental findings from ChEMBL document CHEMBL1961873, “Compounds: GSK PKIS; Assays: Nanosyn kinase panel” (2012) are described below.
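Further: enzyme tested as the CDK4–cyclin D complex, with the value reported as mean percent inhibition.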

In the test the target is Cyclin-dependent kinase 4 (Homo sapiens) (UniProt P11802). Conditions: at 1 µM.
Chain of Cyclin-dependent kinase 4 (Homo sapiens) (P11802 whole entry): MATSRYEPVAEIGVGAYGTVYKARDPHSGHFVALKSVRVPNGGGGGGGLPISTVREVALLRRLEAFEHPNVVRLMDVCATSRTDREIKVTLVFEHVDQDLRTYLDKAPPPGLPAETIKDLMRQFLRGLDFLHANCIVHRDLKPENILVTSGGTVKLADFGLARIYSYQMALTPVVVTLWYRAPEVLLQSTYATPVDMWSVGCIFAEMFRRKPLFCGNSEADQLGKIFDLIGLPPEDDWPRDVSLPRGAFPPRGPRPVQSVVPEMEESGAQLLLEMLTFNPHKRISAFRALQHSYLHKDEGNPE
For the compound `CN(c1ccc(NC(=O)Nc2c(Cl)cccc2Cl)cc1)c1ccnc(Nc2cccc(CS(C)(=O)=O)c2)n1`, the inhibition (as a rule, the change of the read-out against control, counted positive when it falls) is -0.25%.
In the case of `CCS(=O)(=O)c1ccc(OC)c(Nc2ncc(-c3cccc(-c4ccccc4F)c3)o2)c1` it was -0.45%; in that of `CS(=O)(=O)CCNCc1ccc(-c2ccc3ncnc(Nc4ccc(OCc5ccccc5)c(Br)c4)c3c2)o1`, -0.83%; in that of `N#Cc1ccc(Oc2nccc(-c3c(-c4ccc(F)cc4)ncn3C3CCNCC3)n2)cc1`, 3.8%.
In the case of `Fc1ccc(-c2ncn(C3CCNCC3)c2-c2ccnc(Oc3ccc4c(c3)OCO4)n2)cc1` it was 3.63%.
On to `COc1cc(N2CCN(C(C)C)CC2)ccc1Nc1nc(Nc2ccc(F)cc2C(=O)NC[C@@H](O)CO)c2cc[nH]c2n1`, for which the inhibition was -0.98%.
In the case of `O=C1NC(=O)C(c2cccc(Cl)c2)=C1Nc1ccc(Cl)c(C(=O)O)c1` it was 1.74%; in that of `NC(=O)c1cc(-c2ccncc2)cc(-c2ccccc2)c1N`, 2.69%.
For `CS(=O)(=O)CCNCc1cc(-c2cc3c(Nc4ccc(OCc5cccc(F)c5)c(Cl)c4)ncnc3s2)cs1`, the inhibition came to 4.29%.
As to `Cc1ccc(C(=O)NC2CCC2)cc1-c1ccc(C(=O)NCC2CC2)cc1`, the inhibition stood at 3.14%.
`NC(=O)c1cc(-c2ccc(F)cc2)cc(-c2ccncc2)c1N`: the inhibition was found to be 2.25%.
For `O=C(Nc1n[nH]c2cc(-c3ccccc3)ccc12)C1CC1`, the inhibition was 9.81%.
On to `O=C(Nc1n[nH]c2nc(-c3ccc(O)cc3)c(Br)cc12)C1CC1`, for which the inhibition is 73.9%.
For `C/C(Nc1ccc(S(N)(=O)=O)cc1)=C1/C(=O)Nc2ccccc21`, the inhibition worked out at 32%.
With `O=C1Nc2ccccc2/C1=C/Nc1ccc(-n2cncn2)cc1`, the inhibition stood at 25.2%.
With `CCc1nccc2c1nc(-c1nonc1N)n2CC`, the inhibition came to 2.76%.
For `CCN(CC)Cc1ccc(Nc2nccc(-c3cnn4ncccc34)n2)cc1`, the inhibition came to 69.8%.
With `Fc1ccc(-c2ncn(C3CCNCC3)c2-c2ccnc(Oc3ccc(F)c(F)c3)n2)cc1`, the inhibition was 3.54%.
Regarding `C[C@@H](Oc1cc(-n2cnc3ccc(OCC4CCN(C)CC4)cc32)sc1C(N)=O)c1ccccc1Cl`, the inhibition worked out at 7.39%.
In the case of `COc1ccc2cc(-c3c(-c4ccncc4)nc(-c4ccc([S+](C)[O-])cc4C)n3C)ccc2c1` (centres undefined), the inhibition was determined as 5.75%.
The value for `CN1CCN(CCCNc2nc3ccc(Oc4ccc(NC(=O)Nc5cc(C(F)(F)F)ccc5F)cc4)cc3[nH]2)CC1` was -2.88%; that for `Nc1nccc(-c2c(-c3ccc(F)cc3)ncn2C2CCC(O)CC2)n1` (centres undefined) was 1.17%; that for `c1ccc(Oc2ccc(Nc3ncc(-c4ccccc4)o3)cc2)cc1` was 1.2%.
Take `COc1ccc(-c2ccc3c(NC(=O)C4CC4)n[nH]c3n2)cc1`: the inhibition was found to be 11.4%.
In the case of `O=C(Nc1n[nH]c2nc(-c3ccco3)ccc12)C1CC1` it was 2.71%.
Regarding `CCS(=O)(=O)c1ccc(OC)c(Nc2ncc(-c3ccccc3Cl)o2)c1`, the inhibition was -0.72%.
Consider `CN(C)c1ccc2c(c1)/C(=C/Nc1ccc(S(N)(=O)=O)cc1)C(=O)N2`, for which the inhibition came out at 43.5%.
Consider `CN(C)CCCNc1nccc(-c2c(-c3ccc(F)cc3)nn3cc(C(F)(F)F)ccc23)n1`, for which the inhibition was determined as 1.54%.
Consider `CCC(=O)Nc1ccc(C)c(-c2ccc(C(=O)NCC3CC3)cc2)c1`, for which the inhibition was 5.05%.
Consider `NS(=O)(=O)c1ccc(Nc2cc(-c3ccc(O)c(F)c3)n[nH]2)cc1`, for which the inhibition was 23.6%.
Take `COc1cc2ncn(-c3cc(OCCc4ccccc4)c(C(N)=O)s3)c2cc1OC`: the inhibition turned out to be 1.87%.
On to `Cc1ccc(C(=O)NC(C)C)cc1-c1ccc(C(=O)NCC2CC2)cc1`, for which the inhibition amounted to 0.6%.
The value for `NCc1ccc(-n2c(-c3nonc3N)nc3cnccc32)cc1` was 10.2%.
The value for `COc1cc(Nc2ncc3c(C)nc(-c4cccc(C(F)(F)F)c4)n3n2)cc(OC)c1OC` was 3.89%.
